# Reference: ChEMBL document CHEMBL4513216, “Probing the Open Global Health Chemical Diversity Library for Multistage-Active Starting Points for Next-Generation Antimalarials” (ACS Infect Dis, 2020)
# About 2,100 (3.2%) of roughly 65,000 compounds showed an effect of 50% or more. The median lay at about -52%. The sample holds strong results, similar compounds and a random draw of the others, so the mix is not that of the screen.
# Tested on: Plasmodium falciparum
# Test: Screen against P. falciparum Asexual Blood Stage (ABS), at 5uM
# Type: functional, Dd2
# Conditions: tested at 5 uM
row,SMILES,INHIBITION [%]
1,CNS(=O)(=O)c1cccc(C(C)NCc2nccn2C(C)C)c1 (configuration not stated),-9.39
2,CCS(=O)(=O)N1CCc2c(COCc3ccncc3)cncc2C1,-181
3,CCCn1nnc2c(sc3nc(N4CCOCC4)c4c(c32)CCC4)c1=O,-102
4,Cc1cc(-n2cccn2)ccc1CN1CCC(O)(CN2CCCCC2)C1 (configuration not stated),62.1
5,Cc1ccsc1C(Cc1ccccc1)NC(=O)CSCC(N)=O (configuration not stated),-9.21
6,Cc1ccc(S(=O)(=O)N2CC[C@@H](O)C2)c(F)c1,-13.3
7,CCNC(=O)[C@@H]1C[C@H](N)CN1c1cc(C(F)(F)F)nc(N2CCCC2)n1,54.7
8,Cc1ccc(OCC(=O)NS(=O)(=O)c2cccnc2)cc1C,-19.2
9,COc1ccnc(N2CCC(OCCN3CCCCC3)C2)n1 (configuration not stated),51.2
10,OCc1cn([C@@H]2c3ccccc3C3(CCNCC3)[C@H]2O)nn1,-114
11,Cc1cc(C(=O)N[C@H]2CN(CCC(N)=O)C[C@@H]2C2CC2)sc1C,-43.8
12,O=C(NCCNc1cc(N2CCCC2)cnn1)Nc1ccccc1F,-93.6
13,c1cn(Cc2ccc(N3CCCN(C4CCCC4)CC3)nc2)cn1,-80
14,CC1CCCN(CCNC(=O)c2ccn(-c3ccccc3)n2)C1 (configuration not stated),50.8
15,COc1cc2c(cc1CNC(=O)C(C)n1ccnc1C(C)C)OCCO2 (configuration not stated),11.4
16,COc1ccc(OC)c(CNCc2c(C(C)C)nn(C)c2N(C)C)c1,69.3
17,CC(C)(C)n1cc(CNc2ccc(CNS(C)(=O)=O)cc2)cn1,-25.8
18,COc1ccc(CCN2CCCC(CN(C)Cc3[nH]cnc3C)C2)cc1 (configuration not stated),-4.52
19,Cc1noc(C)c1CN1CCC2(CCN(Cc3cccc(F)c3)CC2)C1,67.9
20,O=S(=O)(c1cccs1)N1CCCC2(COCCN(c3cccnc3)C2)C1 (configuration not stated),-39.7
21,CSCC(C)N(C)C(=O)c1nn(-c2ccc(F)cc2C)cc1O (configuration not stated),-118
22,O=C(c1cocn1)N1C[C@@H]2CN(Cc3ccco3)CCO[C@@H]2C1,-6.8
23,COc1cc(Oc2cnc3ccccc3n2)ccc1CN1CCCC1,59
24,c1nc2c(c(N3CCOCC3)n1)CCNCC2,-98

row,SMILES,INHIBITION [%]
1,OC1(CN2CCCCC2)CCN(c2cc(C(F)(F)F)ccn2)C1 (configuration not stated),39.2
2,CN(CC1CC1)c1ccc2ccc(C(=O)NC3CCCCC3)cn12,54.6
3,Cc1cc(C2CCCN(CC(=O)N3CCc4ccccc43)C2)n[nH]1 (configuration not stated),-81.5
4,CN1CCCCC1c1ncc2c(n1)CCN(Cc1ccc(Cl)c(F)c1)C2 (configuration not stated),65.6
5,CN(C(=O)C1CCN(Cc2cnc3ccccn23)CC1)c1ccccc1,10
6,COc1ccc2c(c1)ncn2C[C@]1(O)CCCN2CCCC[C@@H]21,-42.3
7,CN(Cc1ccco1)C[C@H]1OC[C@@H]2CCN(Cc3cccnc3)C[C@@H]21,-38.5
8,Cc1noc(CS(=O)(=O)C(C)C(=O)N(C)c2ccccc2)n1 (configuration not stated),-10
9,COCC(=O)Nc1ccc(C)cc1-c1nc(C2CC2)no1,-92.7
10,O=C(NCc1ccnc(OCC(F)(F)F)c1)NCC1CCOC1 (configuration not stated),-16
11,C[C@]1(O)CN(CC(=O)N2CCCC2)CC[C@@H]1Oc1cccc(F)c1,25
12,O=C1NCCN1C1CCN(Cc2nc(-c3ccsc3)no2)CC1,-14.4
13,Nc1nc2c(c(NC(Cn3cccn3)c3ccccc3)n1)CCNCC2 (configuration not stated),-40.8
14,CN(C)CCNCC1(O)CCCN(Cc2cccc(F)c2F)C1=O (configuration not stated),-65.2
15,O=C(COc1ccccc1)N1C[C@@H]2COC[C@]2(COc2cccnc2)C1,-110
16,Cc1[nH]c2ccc(CNc3cc(C(=O)NC(C)C)ccn3)cc2c1C,-115
17,CSc1ncccc1C(=O)N1CCCC1c1ccc(C(=O)N(C)C)s1 (configuration not stated),-53.6
18,c1ccc2sc(N3CCC4(CCCN4Cc4ncc[nH]4)CC3)nc2c1,20.4
19,c1ncc(-c2ccc(C3CNCCO3)nc2)cn1 (configuration not stated),-94.8
20,Cc1ccc(CNC(c2ccccc2)c2nccn2C)cc1 (configuration not stated),-267
21,CCOc1ncccc1CNC(=O)Nc1ccc(CC)cc1,-138
22,Cc1cccc(CNC2CCCc3c2cnn3C)c1 (configuration not stated),-37.4
23,CCCN(C(=O)c1cnccn1)c1nc2c(s1)CCc1c-2cnn1C,-28.8
24,c1ccc(CN2CCc3c(COCC4CC4)cncc3C2)nc1,59.3

row,SMILES,INHIBITION [%]
1,CN(C(=O)CN1CCCC1Cc1ccccc1)c1ccccc1 (configuration not stated),22.7
2,CCS(=O)(=O)N1C[C@H](c2nc(C)no2)C[C@H]2OCC[C@H]21,-101
3,CN(C)C1(CNC(=O)CC=Cc2ccc(F)cc2)CCOCC1,57.5
4,O=C(c1ccc[nH]1)N1C[C@H](OCc2ccccn2)[C@H]2COC[C@H]21,-89.2
5,CCC(NC(=O)COC)c1ccccc1OCC(=O)N1CCCC1 (configuration not stated),-191
6,CS(=O)(=O)c1ccc(CN2C[C@@H]3CC[C@H]2CN(c2ncccn2)C3)cc1,-136
7,COc1ccc(CN2CCC(C(N)=O)C2)c(Br)c1OC (configuration not stated),-93.4
8,O[C@H]1CCCC[C@@H]1N1CCN(CCCc2ccc3c(c2)OCO3)CC1,28.7
9,Cc1cc(-c2nccs2)nc(C2CCN(Cc3ccncc3)CC2)n1,-25.9
10,O=C(Nc1ccccc1)c1n[nH]c(-n2cnnc2)n1,-64.6
11,COCC(=O)Nc1ccnn1-c1ccc(Cl)cc1,68.3
12,O=C1CC(CNc2cncc(Cl)n2)c2ccccc2N1 (configuration not stated),66.1
13,FC(F)(F)C1CCCn2c(CNCc3ccco3)nnc21 (configuration not stated),-67
14,CCS(=O)(=O)N1CCCN(CCCOC)CC1,-97.9
15,O=C(CN1C=Nc2ccccc2S1(=O)=O)NCCCc1ccccc1,-115
16,CSC(C)(C)CNC(=O)NC1CCN(CC2CC2)C1 (configuration not stated),-35.8
17,COc1ccc2c(c1)CC(C1CCOCC1)N(C(=O)c1cnccn1)C2 (configuration not stated),-108
18,CC(C)N1CCOCC2(CCCN(C(=O)c3cncn3C)C2)C1 (configuration not stated),-78.3
19,CC(C)(CN1C[C@H](Nc2ncccn2)[C@@H](C2CC2)C1)N1CCOCC1,50.5
20,CNC(=O)C1(c2cnccn2)CCCN1C(=O)c1cccc(C)n1 (configuration not stated),-80.1
21,CN(CCc1ccccc1)Cc1c(C2CCOCC2)[nH]c2ncccc12,-22.4
22,O=C(NC1CCN(c2ncccc2F)C1)c1cccc(-n2ccnc2)c1 (configuration not stated),-41.7
23,Cc1nn(C)c2nc(N(Cc3cnn(C)c3)C3CCCCC3)sc12,60
24,Cc1cnc(NCc2csc(C(C)C)n2)nc1-c1cnn(C)c1,-52.9
